Pf growth 96h – P. falciparum growth inhibition at 96 hours | P. falciparum luciferase reporter growth, 96 h | Potency, µM (highest dose often 28.7 µM), inactives show at the highest dose activity change, negative = inhibition, most hits filed as inhibitors | actives 6.9% (n = 320,000); also: % is scaled to controls: 0 for no effect and ±100 for the full control effect
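Cell-based qHTS: luciferase-tagged P. falciparum in erythrocytes (2% hematocrit, 0.05% parasitemia final) incubated with compounds for 96 hours, 37 C, 5% CO2; luciferase detection reagent then added and luminescence measured.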
HCV inh – HCV inhibition. Huh7.5.1 HCVcc-Cre infection, luciferase reporter, 44 h. Potency, µM (top dose mostly 41.8 µM), inactives show at the highest dose activity change, negative = inhibition, most hits filed as inhibitors. actives 3.4% (n = 340,000). AID 651820; also: % is scaled to controls: 0 for no effect and ±100 for the full control effect
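Antiviral activity was scored by luciferase reporter output from cells infected with HCVcc-Cre (~0.5 moi) in presence of compound, 44 h infection period, cells seeded 1,000/well 4 h prior.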
Pf growth 48h – inhibits P. falciparum growth in the first generation, 48 h; P. falciparum luciferase growth in erythrocytes, 48 h; Potency, µM (series often up to 28.7 µM), for inactives: at the highest dose activity change, negative = inhibition, actives largely listed as inhibitors; actives 5.9% (n = 310,000); AID 504832; also: % is scaled to controls: 0 for no effect and ±100 for the full control effect
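Luminescence readout; reporter = integrated firefly luciferase in P. falciparum. RBC culture at 2% hematocrit, 0.1% parasitemia final, 37 C/5% CO2; decreased signal taken as growth inhibition.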
VACV Venus inh – vaccinia inhibition (Venus reporter); Potency, µM (highest dose often 36.5 µM), for the others: at the top dose activity change, negative = inhibition, most hits filed as inhibitors; actives 0.46% (n = 330,000); Vaccinia virus Venus reporter expression, fluorescence; calls by dose curve; tested in A549 cells; also: % is scaled to controls: 0 for no effect and ±100 for the full control effect; nearly all actives have a fitted effect of over 30% in size
VACV mCherry inh – inhibitors of vaccinia virus infection (mCherry reporter signal); Vaccinia virus mCherry reporter infection, fluorescence; Potency, µM (top dose mostly 36.5 µM), for inactives: at the highest dose activity change, negative = inhibition, actives largely listed as inhibitors; actives 0.63% (n = 310,000); AID 720579; calls by dose curve; tested in A549 cells; also: % is scaled to controls: 0 for no effect and ±100 for the full control effect; nearly all actives have a fitted effect of over 35% in size
NS1 function inh – influenza NS1 inhibition. AID 2326. Potency, µM (doses to about 46.1 µM), for inactives: at the top dose activity, positive = more growth. actives 0.4% (n = 270,000); calls by dose curve; also: actives are rising curves; nearly all actives have a fitted effect of over 50% in size
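Growth recovery, yeast-based: influenza A NS1 expressed in S. cerevisiae causes slow growth, and suppressors are detected by OD600. The parent strain without NS1 is used as positive control.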
* = called active by the depositor; i = inactive; ? = inconclusive; . = no result shown; [ ] = dose if it differs, or a comment. Rows were chosen to be rich in hits. Some 11% of all compounds tested hit in one or more screens of this group. Unless noted, calls follow the shape of the dose curve; as a rule, active = well fitted inhibition curve with a large enough effect; inconclusive = small, poorly fitted or top-dose-only effect, or another doubt; inactive = no such curve, though single readings can be large or run the other way. Potency is read from the fitted curve at half-maximal effect.

SMILES | Pf growth 96h | HCV inh | Pf growth 48h | VACV Venus inh | VACV mCherry inh | NS1 function inh
COc1cc2[nH]c3c(OC)ncnc3c2cc1OC | 24% | -13% | 4% | -22% | ? | -2%
Cc1onc(-c2ccccc2)c1C(=O)N/N=C/c1ccco1 | 21% | ? | 88% | -7% | -18% | 2%
COc1ccc(Cl)cc1Nc1nc(-c2cccnc2)cs1 | 2% | 13µM* | ? | -9% | ? | -25%
COc1ccccc1N1CCN(C2CCCN(Cc3ccc(Cl)cc3)C2)CC1 (configuration not stated) | 13µM* | ? | -16% | -23% | ? | 7%
O=S(=O)(NCc1ccccn1)c1ccc(Cl)c(C(F)(F)F)c1 | 13% | 7% | 228% | . | . | 14%
Cc1cccc(C)c1-n1nnnc1C(c1ccnc2ccccc12)N(C)Cc1ccccc1 (configuration not stated) | . | . | . | -7% | i | .
O=[N+]([O-])c1ccc(-c2nc(Cl)c3c(n2)CCCC3)o1 | . | . | . | ? | 11µM* | .
COc1ccccc1/C=C/CN1CCC(Oc2ccc(C(=O)N3CCCCC3)cc2)CC1 | 16% | ? | 7.4µM* | ? | -14% | -12%
Cc1ccc(NC(=O)c2ccccc2N2C(=O)C3C4C=CC(C5CC45)C3C2=O)cc1C (configuration not stated) | 9.3µM* | -12% | ? | -17% | -16% | -10%
COc1ccc(NC(=O)CCCS(=O)(=O)c2nc(-c3ccc(OC)c(OC)c3)cc(C(F)(F)F)n2)cc1OC | . | . | . | -12%[7.34 µM] | -19%[7.34 µM] | .
CC(C)(C)C(=O)N(Cc1ccc(Cl)cc1)Cc1cccnc1 | ? | 1% | ? | . | . | -49%
CC(C)(C)OC(=O)NCCCC[C@H](NC(=O)c1[nH]cnc1C(=O)Nc1ccccc1)C(=O)OC(C)(C)C | 5.2µM* | ? | 4.7µM* | ? | -22% | 3%
CC1Sc2ccc(C(=O)Nc3ccc(S(=O)(=O)N(C)C)cc3)cc2NC1=O (configuration not stated) | ? | ? | ? | -13% | -14% | .
CC(C)CNC(=S)Nc1ccc(Oc2ccccc2)cc1 | 5.2µM* | ? | 5% | -21% | -3% | -41%
CCCCCC(=O)NNC(=O)c1c(O)c2ccccc2n(CC)c1=O | 10µM* | -24% | ? | -13% | -24% | 0%
O=c1[nH]c(/C=C2\C=Nc3ccccc32)c(O)n1Cc1ccccc1F | -22% | 4.5µM* | ? | ? | ? | 4%
COc1ccc(CN(C(=O)Cc2cccs2)C(C(=O)NC2CCCC2)c2ccncc2)cc1 (configuration not stated) | 15µM* | -2% | ? | -7% | -18% | -32%
CN(C)c1ccc(C(=O)OCc2ccc(Br)cc2)cc1 | 18% | -29% | . | -14% | . | -12%
O=C(c1cccs1)N(Cc1cc2ccccc2[nH]c1=O)c1ccccc1 | -26% | ? | -23% | -28% | -20% | 3%
Cn1nc(C(C)(C)C)cc1C(=O)NNC(=O)c1ccccc1Cl | 3% | ? | 40% | -19% | i | 1%
CC(C)(C)c1cc(CCC(=O)NNC(=S)NC(=O)c2ccccc2)cc(C(C)(C)C)c1O | ? | 2.8µM* | 13µM* | . | . | -18%
c1ccc(-c2csc3ncnc(NCCN4CCOCC4)c23)cc1 | ? | 11µM* | ? | ? | -13% | 9%
CCOC(=O)c1c(-c2ccsc2)csc1N | -4% | -23% | 2.9µM* | -13% | . | -12%
COc1ccccc1N1CCN(Cc2ccc(Cl)cc2Cl)CC1 | -17% | 1% | . | 2% | i | -5%
Cc1ccccc1NS(=O)(=O)c1cc(OCC(N)=O)c(C)cc1Cl | 10µM* | 0% | 55% | . | . | -2%
SMILES | Pf growth 96h | HCV inh | Pf growth 48h | VACV Venus inh | VACV mCherry inh | NS1 function inh
O=C(Nc1ccc(NC(=S)NC(=O)c2ccccc2F)cc1)c1cccs1 | ? | ? | ? | -10% | i | .
CC(C)(C)Nc1nc(Cl)nc(NC(C)(C)C)n1 | 15µM* | -3% | 0% | -17% | -7% | 0%
O=C(Nc1nnc(S(=O)(=O)N2CCOCC2)s1)c1ccccc1Br | 2% | 20% | 25% | 0% | -1% | 5%
COc1ccc2nc(-c3ccccc3)[nH]c2c1 | 12µM* | -25% | 53% | . | . | -44%
O=C(CSCc1cccc(Br)c1)N=Nc1c(O)[nH]c2ccccc12 | -22% | ? | 10% | . | . | -50%
O=C(COc1ccc(S(=O)(=O)N2CCCCC2)cc1)Nc1ccccc1F | 9% | -8% | 12µM* | 1% | i | 6%
COc1nc(-c2ccccc2)ccc1-c1noc(-c2cccnc2)n1 | 0% | 27% | 0% | . | . | -10%
Cc1ccc2nc(C)c3c(c2c1)N(c1ccc(F)cc1)CC3 | 13µM* | ? | ? | -10% | ? | -57%
CN(C)CCCN(C(=O)c1ccco1)c1nc2ccc(F)cc2s1 | -27% | ? | 43% | . | . | .
CNC(=O)N(O)C1N(c2ccccc2)C(=S)SC1(C)C (configuration not stated) | 2.1µM* | 33% | 0% | -12% | -6% | 14%
N#Cc1c(-c2ccccc2)nc2n(-c3ccccc3)nc(C(=O)Nc3ccccc3)n2c1=O | 0.74µM* | -20% | . | -2% | . | -6%
NC(=O)Nn1c(CCC(=O)O)ccc1-c1ccc(Br)cc1 | 1% | -11% | 8% | -2% | i | -5%
CCOC(=O)c1cc(-c2ccco2)nc2c1c(C)nn2-c1cccc(Cl)c1 | 7% | -17% | -12% | . | . | 4%
CCOc1ccc(N(C(C)C(=O)N/N=C(\C)c2cccc(NC(=O)c3ccccc3)c2)S(C)(=O)=O)cc1 (configuration not stated) | ? | ? | ? | -21% | ? | -11%
CC(C)(CN1CCN(C(c2ccccc2)c2ccccc2)CC1)NS(=O)(=O)c1ccccc1 | 10µM* | ? | 12µM* | -26% | ? | -17%
CCOc1ccccc1NC(=O)N1CCCC(c2nc3c(nnn3Cc3ccc(C)cc3)c(=O)[nH]2)C1 (configuration not stated) | 0% | -6% | 4.1µM* | -12% | -23% | -41%
COc1ccccc1Cc1c(-c2cccc(Br)c2)nc2ccc(Br)cn12 | . | . | . | -6% | -2% | .
Cc1c(NC(=O)CCCCCN2C(=O)C3C4C=CC(C4)C3C2=O)c(=O)n(-c2ccccc2)n1C (configuration not stated) | 9.3µM* | 20% | 14% | -9% | i | 18%
O=S(=O)(c1ccccc1)N1N=C(c2ccc(Cl)cc2)CC1c1ccco1 (configuration not stated) | ? | ? | 10µM* | -29% | -13% | .
COc1ccc(S(=O)(=O)N2CCCCC2)cc1NC(=O)CCOc1cc(C)ccc1C | 12µM* | ? | ? | . | . | .
O=C(Nc1ccc(F)cc1)c1cccnc1Oc1ccccc1 | 18% | 31% | . | 0% | -3% | 1%
Cc1cccc(OCCCC(=O)NNC(=O)c2ccc(F)cc2)c1 | 58% | 11% | ? | . | . | .
